A selection: hits, their analogues and other compounds. The true share with any hit is near 19%.
ELG1 DNA repair = ELG1-dependent DNA repair inhibition | HEK293T ELG1-luciferase reporter, luminescence, 16 h; DNA damage induced by 5-fluorouridine | Potency, µM (doses to about 46.1 µM), for the others: at the top dose activity change, negative = inhibition, most hits filed as inhibitors | hit rate 2.3% among 330,000 | AID 504467; note: potency is the fitted concentration of half-maximal effect; nearly all actives have a fitted effect of over 55% in size
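HEK293T cells expressing luciferase-tagged ELG1 (2,000/well) received 5-Fluorouridine plus compound or DMSO for 16 hr at 37 °C. Luciferase was read by ONE-Glo luminescence after 30 min at room temperature.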
TDP1 cell noCPT = qHTS for Inhibitors of human tyrosyl-DNA phosphodiesterase 1 (TDP1): qHTS in cells in absence of CPT. DT40 Tdp1-/- hTDP1 cells, no CPT, ATP luminescence, 48 h. Potency, µM (titrated, usually from 46.2 µM), for inactives: at the highest dose activity change, negative = growth inhibition, most hits filed as inhibitors. hit rate 15% among 420,000. AID 686978, 2013; note: potency is the fitted concentration of half-maximal effect; nearly all actives have a fitted effect of over 55% in size
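Luminescent ATP content (CellTiter-Glo) served as the growth readout. Knockout chicken DT40 cells expressing human TDP1 were exposed to compounds without camptothecin for a minimum 48 hr at 37 °C.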
Giardia kill = Giardia lamblia killing. Giardia lamblia trophozoite viability. activity change, % at 7.66 µM, hits read low. hit rate 0.15% among 340,000. AID 540267; in the data active = activity change below about -80%; inconclusive = between about -30% and that limit;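 note: parasites exposed to compound for two days anaerobically before the ATP read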
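Viability, read as ATP luminescence: trophozoites at 100 cells/well, compound added, 48 hrs anaerobic at 37 deg C, then 15-30 min room-temperature development before reading.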
DT40 TDP1 CPT = growth inhibition of DT40 Tdp1-/-;hTDP1 cells with camptothecin (screen for TDP1 inhibitors). hit rate 12% among 420,000. chicken DT40 Tdp1-/-;hTDP1 cells + 20 nM CPT, ATP luminescence, 48 h. AID 686979. Potency, µM (highest dose often 46.2 µM), without a hit: top-dose activity change, negative = growth inhibition, actives largely listed as inhibitors; note: potency is the fitted concentration of half-maximal effect; nearly all actives have a fitted effect of over 55% in size
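Chicken DT40 Tdp1-/- cells stably complemented with human TDP1 were seeded at 400 cells/well in medium containing 20 nM camptothecin, exposed to pin-transferred compounds, and grown at 37 °C for at least 48 hr. Viability was read as ATP luminescence.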
TDP1 inh = inhibitors of human tyrosyl-DNA phosphodiesterase TDP1. Q9NUW8. recombinant TDP1, AlphaScreen DNA substrate cleavage. Potency, µM (titrated, usually from 130 µM), without a hit: top-dose activity change, negative = inhibition, actives largely listed as inhibitors. hit rate 0.28% among 350,000; note: potency is the fitted concentration of half-maximal effect; nearly all actives have a fitted effect of over 40% in size
Target sequence (Q9NUW8 whole entry, looked up): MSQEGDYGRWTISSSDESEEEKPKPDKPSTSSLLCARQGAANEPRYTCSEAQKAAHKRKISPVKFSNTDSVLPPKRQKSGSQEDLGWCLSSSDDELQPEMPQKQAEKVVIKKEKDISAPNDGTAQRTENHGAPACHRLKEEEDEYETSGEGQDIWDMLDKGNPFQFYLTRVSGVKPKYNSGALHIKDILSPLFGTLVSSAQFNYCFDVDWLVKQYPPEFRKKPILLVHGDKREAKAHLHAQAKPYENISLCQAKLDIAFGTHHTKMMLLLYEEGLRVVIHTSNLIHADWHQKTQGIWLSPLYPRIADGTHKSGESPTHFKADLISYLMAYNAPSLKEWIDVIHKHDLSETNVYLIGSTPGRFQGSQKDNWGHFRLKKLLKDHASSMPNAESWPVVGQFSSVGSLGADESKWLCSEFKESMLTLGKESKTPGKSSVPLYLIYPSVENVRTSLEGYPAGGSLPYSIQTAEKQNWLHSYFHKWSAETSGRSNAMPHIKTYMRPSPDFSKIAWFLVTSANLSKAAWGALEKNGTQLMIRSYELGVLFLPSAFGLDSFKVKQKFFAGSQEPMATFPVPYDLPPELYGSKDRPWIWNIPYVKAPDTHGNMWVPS
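E. coli-derived human Tdp1, 1 nM final. Cpd preinc 15 min RT; substrate 15 nM final, 5 min RT; AS bead mix 10 ug/ml final, 10 min RT. Signal loss = tyrosine-FITC cleavage. No-enzyme wells = max signal.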
IL-1B inflam inh = inflammasome signaling inhibition, IL-1 beta readout; AID 743279; activity change, % at 57.5 µM; THP-1 LPS/ATP IL-1B secretion, AlphaLISA, 16 h; active compounds read low; hit rate 4.7% among 360,000; in the data active = activity change below about -50%; inconclusive = mostly about -30% to -49%
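Secreted IL-1B measured by AlphaLISA bead assay after 16 h compound exposure of THP-1 cells; compounds (final up to 57.5 uM) added 1 h before LPS (250 ng/mL) and ATP (1.25 mM) stimulation; lower signal means less secretion.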
Numbers without * were called inactive; ? = inconclusive; nt = no result given; [ ] = dose if it differs, or a comment. Unless noted, calls come from the whole dose curve; as a rule, active = well fitted curve in the direction sought with a large enough effect; inconclusive = small, poorly fitted or top-dose-only effect, or another doubt; inactive = no such curve, though single readings can be large; an effect the other way counts as inactive or inconclusive. % is set by controls: 0 for no effect and ±100 for the full control effect.

SMILES	ELG1 DNA repair	TDP1 cell noCPT	Giardia kill	DT40 TDP1 CPT	TDP1 inh	IL-1B inflam inh
O=C(Cn1sc2ccccc2c1=O)Nc1ccc(F)cc1	nt	2.1µM*	nt	2.9µM*	nt	-104*
COc1cc(/C=C(\C#N)c2nc3ccccc3[nH]2)ccc1OCc1ccc(F)cc1	nt	-28%	nt	-28%	-14%	nt
O=C(CCCN1C(=O)/C(=C\c2cccc(Br)c2)SC1=S)Nc1cccnc1	?	15µM*	-8	?	6%	-51*
C=C1C(=O)c2sccc2C(c2ccc(OC)c(OC)c2)C1COC(C)=O (stereo not given)	nt	0.23µM*	36	0.52µM*	nt	-101*
CCOC(=O)N1CCN(C(=O)Cn2nc(C)n3nc(-c4ccc(OC)cc4)cc3c2=O)CC1	-2%	?	2	?	2%	4
Cc1cc(NC(=O)Nc2cccc(C)c2C)no1	0%	-27%	?	?	8%	9
CN(O)/C=c1/ccc2c(n1)C(=O)C=CC=2	-28%	4.6µM*	4	4.6µM*	19%[56.1 µM]	70
Cc1cc(S(=O)(=O)Nc2cc(C)c(O)c(C)c2)c(C)s1	4%	2.9µM*	11	2.6µM*	0%	-15
CCCN1C(=O)C(Cc2nc3ccccc3c(=O)n2-c2ccc(OC)cc2)c2cc(C)ccc21 (stereo not given)	nt	4.1µM*	nt	9.2µM*	5%	nt
O=C(CCCl)N1CCN(c2nc(-c3ccccc3)cs2)CC1	?	16µM*	-4	?	8%	0
CCCCNc1nc(C)nc2c1nc(-c1ccccc1)n2CCN1CCCCC1	nt	nt	nt	nt	5%	nt
N#C/C(=C\Nc1ccc2c(c1)OCCO2)c1nc(-c2ccccc2)cs1	3%	?	3	?	1%	24
O=C(NCc1ccc(Cl)cc1)C(=O)NCC(c1cccs1)S(=O)(=O)c1cccs1 (stereo not given)	nt	?	nt	-85%	3%	nt
O=C(O)/C(=C\c1ccccc1OC(F)F)Sc1nnc(-c2ccc(F)cc2)o1	?	?	11	21µM*	-1%	-24
N/C(=N\OC(=O)CC(c1ccccc1)c1ccccc1)c1cccnc1	-7%	?	5	12µM*	-5%	?
CC1Oc2ccccc2N(Cc2ccc(F)cc2)C1=O (stereo not given)	0%	22%	-24	-29%	nt	23
Clc1ccc2nc(NCc3ccccc3)c3nncn3c2c1	nt	-11%	nt	11%	3%	nt
CCOC(=O)C1CCN(C(=O)c2cccc(NS(=O)(=O)c3ccc(F)c(F)c3)c2)CC1	-5%	-12%	-9	-10%	1%	-101*
O=C(Nc1ccc2snnc2c1)Nc1cccc2ccccc12	?	?	26	23µM*	0%	-26
O=S(=O)(NCCC1=CCCCC1)c1ccccc1Cl	16%	-28%	21	-20%	-10%	2
C=CCn1c(SCC(=O)c2[nH]c(C)c(C(=O)OCC)c2C)nc2scc(-c3ccc(OC)c(OC)c3)c2c1=O	-11%	13µM*	13	15µM*	4%	-8
CCN1C(=O)[C@H]2[C@@H](c3ccc(-c4ccccc4)cc3)N3CCCC[C@@]3(C(=O)OC)[C@H]2C1=O	-14%	18µM*	7	?	0%	-6
O=C(c1ccc(NS(=O)(=O)c2ccc(F)cc2)cc1)N1CCCCC1	10%	?	-12	-29%	-7%[0.505 µM]	-13
O=C(Cn1nc(N2CCN(c3ccccc3)CC2)ccc1=O)NCc1cccc(Cl)c1	nt	?	nt	?	8%	nt
CC1Cc2ccccc2N1S(=O)(=O)c1cccc(C(=O)N2CCN(c3ncccn3)CC2)c1 (stereo not given)	19%	?	-2	?	2%	-66*
COC(=O)C1=CN(Cc2ccc(OC)c(OC)c2)C=C(C(=O)OC)C1c1cccc(F)c1	?	18µM*	12	16µM*	nt	49

Compound activity as filed in PubChem BioAssay.
